Consider 5 compounds from PubChem BioAssay.

Experiment [1] has as its system Wnt5a (protein binding on small-molecule microarray). The experiment can be described thus: small molecules binding Wnt5a protein – biophysical, small-molecule microarray, 635/667 nm fluorescence, primary screen (AID 1142).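 Also: fluorescence read at 667 nm with signal to noise per printed feature.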 To be noted: 635 nm fluorescence, higher = more signal.
A short description of experiment [2]: ATP-based viability of Huh7 replicon cells – cell-based, CellTiter-Glo luminescence, basal, 48 h, cytotoxicity control for HCV replication inhibitor project, primary screen (AID 1143).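 Also: Huh7 hepatoma cells carrying a hepatitis C replication reporter with no stimulus; test concentration not given here.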 To be noted: higher = more signal, called active from +8 up or from −8 down. Background: A replicon is a self-replicating genome or part of one, used to study replication in cells.

Experiment [3] can be described thus: Pseudomonas biofilm growth suppression – PAO1 strain, BacTiter-Glo luminescence, LB-PBS, primary screen (AID 1144). To be noted: P. aeruginosa PAO1 biofilm, 12 h, higher = more signal.
A short description of experiment [4]: basal CRE-LacZ reporter activity in PC12 – cell-based, unstimulated, primary screen (AID 1145). Particulars: no forskolin, luminescence, 4.5 h, higher = more signal, called active from +8 up or from −8 down.
The nature of experiment [5]: forskolin-driven CRE-LacZ activity in PC12 – cell-based, CRE-LacZ reporter, forskolin-stimulated, primary screen (AID 1146).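 Also: PC12 cells with 6xCRE LacZ reporter stimulated by forskolin 10 µM; beta-galactosidase reporter signal reflecting CREB driven transcription.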 To be noted: luminescence, 4.5 h, higher = more signal, called active from +8 up or from −8 down.
Experiment [6] addresses Streptavidin (Streptomyces avidinii) (UniProt P22629). Description: compounds binding control protein streptavidin – biophysical, small-molecule microarray, 635/667 nm fluorescence, artefact control for SMM compound annotation, primary screen (AID 1147).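 Also: signal reflects streptavidin binding to arrayed compounds as a control protein.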 To be noted: higher = more signal.
A short description of experiment [7]: probe aInhba binding on compound microarray – biochemical, small-molecule microarray, 635/667 nm fluorescence, primary screen (AID 1148).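 Also: score merges 667nm spot fluorescence with signal-to-noise for antibody binding to printed compounds.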 To be noted: higher = more signal.
The target of experiment [8] is Torsin-1A (Homo sapiens) (UniProt O14656). Description: TOR1A wild-type binding on microarray – cell lysate, small-molecule microarray, lysate, 635/667 nm, primary screen (AID 1149). Particulars: COS7 hTOR1A-WT lysate, 635 nm fluorescence, higher = more signal.
Sequence of Torsin-1A (Homo sapiens) (O14656 whole entry, looked up): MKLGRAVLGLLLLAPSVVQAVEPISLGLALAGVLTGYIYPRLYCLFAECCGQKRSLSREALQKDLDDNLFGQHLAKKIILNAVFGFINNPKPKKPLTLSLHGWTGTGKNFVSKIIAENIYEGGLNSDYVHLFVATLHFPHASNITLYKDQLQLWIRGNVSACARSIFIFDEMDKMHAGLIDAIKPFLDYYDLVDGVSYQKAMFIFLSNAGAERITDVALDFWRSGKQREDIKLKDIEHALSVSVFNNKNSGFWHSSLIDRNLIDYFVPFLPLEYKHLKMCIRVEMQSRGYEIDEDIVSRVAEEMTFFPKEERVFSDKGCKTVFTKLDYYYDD
Experiment [9] shares this target. The experiment can be described thus: torsin A mutant lysate binding on microarrays – cell lysate, small-molecule microarray, COS7 lysate, 635/667 nm fluorescence, primary screen (AID 1150).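 Also: score pools 667 nm emission and signal to noise measuring lysate protein binding.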 Particulars: COS7 hTOR1A mutant lysate, 635 nm fluorescence, higher = more signal.
In experiment [10] the test system is Sonic hedgehog protein (Shh). Description: Sonic hedgehog microarray binding compounds – biochemical, small-molecule microarray, 635/667 nm fluorescence, primary screen (AID 1151).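 Also: Shh protein binding to compounds spotted on small-molecule microarray slides; score combines spot fluorescence intensity with signal-to-noise across triplicate slides.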 To be noted: 635 nm fluorescence, higher = more signal.
Experiment [11] can be described thus: optical density shifts of acrAB sulA E. coli – strain DRC41, OD650, 48 h, E. coli filamentation inducer project, primary screen (AID 1152).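 Also: E. coli MC1000 strain DRC41 lacking acrAB efflux pump and sulA.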 To be noted: higher = more signal, called active from +8 up or from −8 down.
A short description of experiment [12]: probe aLefty1 binding on compound microarray – biochemical, small-molecule microarray, 635/667 nm fluorescence, primary screen (AID 1153).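 Also: score merges spot fluorescence with signal-to-noise ratio from the scanned slide images.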 To be noted: higher = more signal.
The nature of experiment [13]: plasmodial surface anion channel blockers, osmotic lysis – cell-based, P. falciparum Indochina, OD700, 1 h, primary screen (AID 1154). Particulars: P. falciparum Indochina infected RBC osmotic lysis, higher = more signal, called active from +8 up or from −8 down.
Experiment [14] can be described thus: plasmodial surface anion channel blockers, osmotic lysis – cell-based, P. falciparum Indochina, OD700, 2 h, primary screen (AID 1155).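 Also: lysis reports solute entry through the parasite surface anion channel PSAC.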 Particulars: P. falciparum Indochina infected erythrocytes, higher = more signal, called active from +8 up or from −8 down.
Experiment [15] in a line: changes in parasitized red cell lysis, either direction – P. falciparum Indochina, OD700, 3 h, PSAC antagonist project, primary screen (AID 1156). To be noted: P. falciparum-infected erythrocytes, osmotic lysis, higher = more signal, called active from +8 up or from −8 down.
A short description of experiment [16]: plasmodial surface anion channel blockers, osmotic lysis – cell-based, P. falciparum Indochina, OD700, 18 h, primary screen (AID 1157). To be noted: P. falciparum Indochina infected erythrocytes, osmotic lysis OD700, 18 h; higher = more signal, called active from +8 up or from −8 down.
The nature of experiment [17]: S6 kinase pathway phospho-S6 level changes – cell-based, A549, cytoblot, luminescence, serum-stimulated, primary screen (AID 1158).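 Also: serum-stimulated A549 lung adenocarcinoma cells; signal is phosphorylated S6 detected by cytoblot immunostaining with HRP secondary.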 To be noted: 5 h, higher = more signal.
For experiment [18], the target named is NADPH oxidase 2 (Homo sapiens) (UniProt P04839). The experiment can be described thus: compounds shifting NOX2 Amplex Red fluorescence – cell-based, HEK293-NOX2, PMA-stimulated, NOX inhibitor project, primary screen (AID 1159). Also: test concentration not given here. Particulars: 45 min, higher = more signal, called active from +8 up or from −8 down.
Sequence of NADPH oxidase 2 (Homo sapiens) (P04839 whole entry, looked up): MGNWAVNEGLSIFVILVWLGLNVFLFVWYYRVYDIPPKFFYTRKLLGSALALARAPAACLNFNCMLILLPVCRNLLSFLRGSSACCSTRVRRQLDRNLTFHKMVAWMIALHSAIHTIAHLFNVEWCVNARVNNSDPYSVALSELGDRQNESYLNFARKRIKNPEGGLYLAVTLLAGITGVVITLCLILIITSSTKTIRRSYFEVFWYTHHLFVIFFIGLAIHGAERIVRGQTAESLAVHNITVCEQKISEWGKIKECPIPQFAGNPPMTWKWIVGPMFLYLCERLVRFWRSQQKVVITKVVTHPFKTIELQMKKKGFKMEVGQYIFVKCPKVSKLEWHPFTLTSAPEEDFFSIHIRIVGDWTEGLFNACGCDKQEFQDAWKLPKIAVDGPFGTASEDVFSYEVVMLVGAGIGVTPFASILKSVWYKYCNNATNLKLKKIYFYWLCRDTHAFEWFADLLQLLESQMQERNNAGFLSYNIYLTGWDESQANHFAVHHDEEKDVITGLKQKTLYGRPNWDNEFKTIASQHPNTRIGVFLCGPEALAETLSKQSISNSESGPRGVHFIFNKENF
The target of experiment [19] is NADPH oxidase 4 (Homo sapiens) (UniProt Q9NPH5). Description: compounds shifting NOX4 Amplex Red fluorescence – cell-based, HEK293-NOX4, tetracycline-induced, NOX inhibitor project, primary screen (AID 1160). Particulars: HEK293-NOX4, Amplex Red H2O2 fluorescence, 45 min; higher = more signal, called active from +8 up or from −8 down.
Sequence of NADPH oxidase 4 (Homo sapiens) (Q9NPH5 whole entry, looked up): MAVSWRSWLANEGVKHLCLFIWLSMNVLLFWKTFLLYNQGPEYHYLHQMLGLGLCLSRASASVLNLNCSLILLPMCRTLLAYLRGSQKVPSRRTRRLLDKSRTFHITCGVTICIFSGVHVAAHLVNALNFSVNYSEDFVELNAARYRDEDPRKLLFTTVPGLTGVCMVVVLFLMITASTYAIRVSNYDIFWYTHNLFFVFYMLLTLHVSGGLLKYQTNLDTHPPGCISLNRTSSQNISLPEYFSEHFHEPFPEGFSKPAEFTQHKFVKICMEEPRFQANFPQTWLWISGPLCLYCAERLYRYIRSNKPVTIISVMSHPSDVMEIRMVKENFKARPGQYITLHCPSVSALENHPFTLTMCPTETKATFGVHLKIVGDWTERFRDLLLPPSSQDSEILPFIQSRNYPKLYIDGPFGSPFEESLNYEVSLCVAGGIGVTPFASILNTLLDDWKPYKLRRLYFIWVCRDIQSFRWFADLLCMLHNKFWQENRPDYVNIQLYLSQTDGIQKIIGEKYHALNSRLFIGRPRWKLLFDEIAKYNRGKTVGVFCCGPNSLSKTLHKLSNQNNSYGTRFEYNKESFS
Experiment [20] deals with NADPH oxidase 5 (Homo sapiens) (UniProt Q96PH1). The experiment can be described thus: compounds shifting NOX5 Amplex Red fluorescence – cell-based, HEK293-NOX5, NOX inhibitor project, primary screen (AID 1161). To be noted: HEK293-NOX5, ionomycin, 45 min, higher = more signal.
Sequence of NADPH oxidase 5 (Homo sapiens) (Q96PH1 whole entry, looked up): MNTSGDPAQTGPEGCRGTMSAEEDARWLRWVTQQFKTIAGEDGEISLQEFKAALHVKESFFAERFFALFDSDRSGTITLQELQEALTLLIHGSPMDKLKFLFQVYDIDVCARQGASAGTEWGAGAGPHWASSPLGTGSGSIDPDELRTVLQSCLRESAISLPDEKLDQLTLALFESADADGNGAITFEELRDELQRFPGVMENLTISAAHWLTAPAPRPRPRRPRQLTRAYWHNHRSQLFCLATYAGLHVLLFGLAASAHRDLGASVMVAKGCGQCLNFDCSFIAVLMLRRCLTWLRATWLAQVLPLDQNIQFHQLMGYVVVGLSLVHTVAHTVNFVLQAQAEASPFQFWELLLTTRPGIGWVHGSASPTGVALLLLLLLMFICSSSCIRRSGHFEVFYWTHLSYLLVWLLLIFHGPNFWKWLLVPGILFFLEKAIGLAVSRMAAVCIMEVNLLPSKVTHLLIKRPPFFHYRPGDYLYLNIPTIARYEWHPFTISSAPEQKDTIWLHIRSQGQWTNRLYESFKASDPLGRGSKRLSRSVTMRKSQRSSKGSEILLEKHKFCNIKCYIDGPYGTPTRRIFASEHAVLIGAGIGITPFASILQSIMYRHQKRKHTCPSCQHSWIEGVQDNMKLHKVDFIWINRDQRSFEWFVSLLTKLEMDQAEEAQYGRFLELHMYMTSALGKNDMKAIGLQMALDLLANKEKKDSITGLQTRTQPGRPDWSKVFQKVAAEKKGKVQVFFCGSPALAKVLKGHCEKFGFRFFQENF

Activity calls are given as the source filed them. Unless noted, no rule for the calls is given here.

Sequence of Streptavidin (Streptomyces avidinii) (P22629 whole entry, looked up): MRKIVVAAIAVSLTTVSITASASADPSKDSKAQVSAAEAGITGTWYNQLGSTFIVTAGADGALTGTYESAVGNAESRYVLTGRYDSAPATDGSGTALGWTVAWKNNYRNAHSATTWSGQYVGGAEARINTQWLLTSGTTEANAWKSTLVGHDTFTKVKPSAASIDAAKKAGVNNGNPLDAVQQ

Regarding `COc1ccccc1CN1C(=O)c2ccccc2[C@@]2(Cc3ccccc3N(C(C)C)C2=O)[C@@H]1c1ccc(CO)cc1`, the composite z-score in experiment [1] is -0.458; in experiment [6], -0.213; in [7] it was -0.0695; in experiment [8] it was -1.25; in experiment [9], 0.373; in [10] it was -0.147. In experiment [12], this compound had a composite z-score of 0.0371. Besides, the z-score in [2] is -1.84 (inactive); in experiment [3], -0.205 (inactive); in experiment [4], -0.179 (inactive); in [5] it was -0.335 (inactive); in [11], 1.74 (inactive); in [13], 0.0937 (inactive). Further, the z-score is -0.756 (inactive) in [14]; -0.964 (inactive) in experiment [15]; -0.876 (inactive) in experiment [16]; 1.79 in experiment [17]; -0.437 (inactive) in experiment [18]; 0.215 (inactive) in [19]. The z-score in [20] came out at 1.04.

As for `CO[C@H]1COC(=O)[C@@H]2CCCN2C(=O)[C@@H](C)COC(=O)CC=C[C@@H]1C`, the composite z-score in experiment [1] was 0.055; in [6], 0.457; in experiment [7], -0.0136; in experiment [8], 1.24; in experiment [9], 0.219; in experiment [10] it was 2.14. Also, the composite z-score in experiment [12] was -0.198. Besides, the z-score is 0.321 (inactive) in experiment [2]; -0.556 (inactive) in experiment [3]; -0.892 (inactive) in experiment [4]; -0.0307 (inactive) in [5]; 0.737 (inactive) in [11]; 0.464 (inactive) in [13]. The z-score in [14] was 0.279 (inactive); in [15], 0.61 (inactive); in experiment [16], 0.27 (inactive); in [17], -0.552; in experiment [18], -0.281 (inactive); in [19], 0.0546 (inactive). Besides, the z-score in experiment [20] was -0.48.

In the case of `CCN1C(=O)[C@H]2[C@H]3[C@H](O)[C@H](O)CC(=NOCc4ccccc4)[C@H]3CC[C@H]2C1=O`, the composite z-score in [1] is -0.0887; in [6] it was 0.201; in experiment [7], -0.189; in experiment [8], 0.171; in experiment [9], 0.46; in experiment [10], 0.109. Further, in experiment [12], the composite z-score is -0.276. In addition, the z-score in experiment [2] is 0.856 (inactive); in [3] it was -0.784 (inactive); in experiment [4] it was 0.25 (inactive); in experiment [5] it was -0.332 (inactive); in [11], -0.255 (inactive); in experiment [13], 1.78 (inactive). In addition, the z-score in experiment [14] is 0.012 (inactive); in experiment [15], -0.824 (inactive); in experiment [16] it was 0.0113 (inactive); in [17], 0.9; in [18], -0.145 (inactive); in [19], 0.32 (inactive). Moreover, in experiment [20], the z-score was -0.385.

Consider `CO[C@@H]1COC(=O)CCC[C@@H](C)[C@H](OC)COC(=O)CCC[C@H]1C`, for which the composite z-score was -0.0665 in experiment [1]; 0.0601 in experiment [6]; -0.0405 in experiment [7]; 0.978 in experiment [8]; 0.662 in experiment [9]; 0.533 in [10]. The compound also showed a composite z-score in experiment [12] of -0.0933. Moreover, the z-score in [2] was -0.459 (inactive); in experiment [3], -0.276 (inactive); in experiment [4], -0.152 (inactive); in [5], 0.273 (inactive); in experiment [11] it was -0.665 (inactive); in experiment [13], 0.553 (inactive). Also, the z-score in [14] is 0.637 (inactive); in experiment [15], 0.719 (inactive); in experiment [16] it was 0.49 (inactive); in experiment [17], -0.918; in [18] it was 0.545 (inactive); in [19], 0.567 (inactive). Further, the z-score in [20] was 0.031.

As for `[N-]=[N+]=Nc1ccccc1C[C@@]1(C(N)=O)N=C(c2ccc(OCCCO)cc2)O[C@@H]1c1ccccc1`, the composite z-score in experiment [1] was 0.0445; in [6], 1.08; in experiment [7], 0.0561; in [8], 0.296; in [9] it was 0.355; in [10], -0.714. Besides, the composite z-score in experiment [12] was 0.506. Moreover, the z-score is -4.04 (inactive) in [2]; -0.616 (inactive) in experiment [3]; 0.377 (inactive) in experiment [4]; -1.39 (inactive) in experiment [5]; -0.307 (inactive) in experiment [11]; 27.3 (active) in experiment [13]. Further, the z-score in experiment [14] was 22.4 (active); in [15] it was 2.73 (inactive); in experiment [16], 2.47 (inactive); in experiment [17] it was 1.4; in experiment [18] it was -2.2 (inactive); in experiment [19], 0.249 (inactive). Further, the z-score in [20] was -1.75.
